For test [1], the target named is Estrogen receptor (Homo sapiens) (UniProt P03372). Put plainly: qHTS assay for small molecule agonists of estrogen receptor alpha signaling (AID 588514). Further: nearly all actives have a fitted effect of over 70% in size. Further: potency means the concentration at half of the fitted maximal effect.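 On activation: 0% = vehicle only and 100% = reference agonist.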 The method, boiled down: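 EC50 and efficacy came from Hill fits of beta-lactamase reporter signal (CCF4 dye, 2 h at room temperature) scaled between DMSO and 20 nM 17-beta-estradiol. Agonist mode: HEK293 ER-alpha-UAS-bla cells in charcoal/dextran-stripped serum medium, 18 h compound exposure at 37 C.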

Test [2] deals with Glucocorticoid receptor (Homo sapiens) (UniProt P04150). Put plainly: qHTS assay for small molecule agonists of glucocorticoid receptor signaling (AID 588532; active means well fitted curve in the direction sought with a large enough effect in the signal ratio, with a control signal flat; the % refers to the signal ratio;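 further: 100% = dexamethasone at 0.1 µM and 0% = DMSO only wells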). Conditions: HeLa MMTV-bla, beta-lactamase ratio, agonist, 18 h; stronger effect = higher value; percent of dexamethasone control, DMSO zero. The method, boiled down:
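HeLa GRE-bla reporter cells; 18 h compound exposure at 37 C; 2 h CCF4 loading at room temperature; fluorescence at 460 and 530 nm; EC50 by Hill equation.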
On the technique in general: In qHTS, concentration-response curves come from the screen itself.

For test [3] the target is unchanged. Description: qHTS assay for small molecule antagonists of glucocorticoid receptor signaling (AID 588533; active means well fitted inhibition curve with a large enough effect in the signal ratio, with a control signal flat, not every such curve was filed as active; the % refers to the signal ratio; further: potency means the concentration at half of the fitted maximal effect; on activity change, negative = inhibition: on the % scale 0 is the no-effect control and ±100 the full control effect). The method, boiled down: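 Antagonist-mode qHTS: compound titrations added to GRE-bla HeLa cells, then dexamethasone 2 nM final; 18 h, 37 C. CCF4 FRET fluorescence normalized to dexamethasone and DMSO; IC50 from Hill fit.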
Test [4] can be described thus: qHTS assay for small molecule antagonists of peroxisome proliferator-activated receptor delta signaling (AID 588535; active means well fitted inhibition curve with a large enough effect in the signal ratio, with a control signal flat, not every such curve was filed as active; the % refers to the signal ratio;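 on max response: cells co-treated with a PPAR-delta agonist as stimulator during compound exposure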). Conditions: HEK293T PPARd-UAS-bla, beta-lactamase FRET ratio, 18 h; 460 nm channel. The method, boiled down: (§1)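 Fluorescence from CCF4-loaded GeneBLAzer PPAR-delta-UAS-bla HEK293T cells (2 hrs RT loading) quantified reporter inhibition after an 18 hr, 37 C compound exposure across a titration.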

Test [5] deals with Peroxisome proliferator-activated receptor delta (Homo sapiens) (UniProt Q03181). The test is described as above. In outline: as §1
For test [6], the target named is Retinoic acid receptor RXR-alpha (Homo sapiens) (UniProt P19793). Put plainly: qHTS assay for small molecule antagonists of retinoid X receptor alpha signaling (AID 588546; active means well fitted inhibition curve with a large enough effect in the signal ratio, with a control signal flat, not every such curve was filed as active; the % refers to the signal ratio;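 further: cells stimulated with 9-cis-retinoic acid as agonist; on the % scale 0 is the no-effect control and ±100 the full control effect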). The note with it: HEK293T RXRa-UAS-bla, beta-lactamase ratio, antagonist mode. The method, boiled down:
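Beta-lactamase reporter inhibition, read as CCF4 fluorescence ratio (ex 405, em 460/530 nm) after 2 h at RT. HEK293T UAS-bla cells, 2500/well, were stimulated with 9-cis-RA at 500 or 100 nM final alongside test compound for 18 h at 37 C.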

The nature of test [7]: qHTS assay for small molecule activators of the p53 signaling pathway (AID 651743; active means well fitted activation curve with a large enough effect in the signal ratio, not every such curve was filed as active; the % refers to the signal ratio; further: % of control where 0% means no effect). The note with it: HCT-116 p53RE-bla, beta-lactamase FRET ratio, 16 h; activation: stronger effect = higher value. In outline:
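Following 16 hours of compound exposure at 37 C, HCT-116 cells bearing the p53RE-bla reporter were loaded with LiveBLAzer B/G FRET substrate for 2 hours at room temperature and fluorescence intensity was recorded.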

In test [8] the target is Ubiquitin carboxyl-terminal hydrolase 1 (Homo sapiens) (UniProt O94782). Put plainly: Inhibitors of USP1/UAF1: Pilot qHTS (AID 504865; active means well fitted curve in the direction sought with a large enough effect; an effect the other way counts as inactive or inconclusive;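 further: rhodamine fluorescence freed from ubiquitin-rhodamine substrate followed over time; top concentration of the series differs between compounds; on the % scale 0 is the no-effect control and ±100 the full control effect; nearly all actives have a fitted effect of over 35% in size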). In outline:
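Deubiquitinase activity followed as kinetic rhodamine fluorescence release from 150 nM Ub-Rho. 1 nM USP1/UAF1 with compound, after 15 min room-temperature preincubation, in HEPES pH 7.8 buffer containing TCEP, EDTA, BSA and Tween-20.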

Test [9] is described as follows: S16 Schwann cell viability assay (CellTiter-Glo assay) (AID 624031; active means well fitted curve in the direction sought with a large enough effect; an effect the other way counts as inactive or inconclusive; further: nearly all actives have a fitted effect of over 70% in size; further: potency means the concentration at half of the fitted maximal effect). The method, boiled down: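 Untransfected S16 rat Schwann cells; compound 24 h, 37 °C/5% CO2; CellTiter-Glo ATP luminescence. % activity vs no-cell wells and DMSO controls (0%); concentration-effect curves classed by r2, response magnitude, activity.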
The target of test [10] is Nuclear receptor ROR-gamma (Homo sapiens) (UniProt P51449). Description: qHTS assay for small molecule antagonists of the retinoid-related orphan receptor gamma (ROR-gamma) signaling pathway (AID 651802; active means well fitted curve in the direction sought with a large enough effect; an effect the other way counts as inactive or inconclusive;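 further: CHO cells with doxycycline-induced ROR-gamma expression; luciferase reporter luminescence driven by ROR response element; on the % scale 0 is the no-effect control and ±100 the full control effect; nearly all actives have a fitted effect of over 60% in size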). The method, boiled down:
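Luminescence (One-Glo, 30 min RT) measured 16 h after compound addition and doxycycline induction at 37C. Reporter: RORE-luciferase under TET-inducible ROR-gamma in CHO cells.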

The subject of test [11] is CP215. Put plainly: qHTS profiling for inhibitors of Plasmodium falciparum proliferation (AID 504749; active means well fitted curve in the direction sought with a large enough effect; an effect the other way counts as inactive or inconclusive; further: nearly all actives have a fitted effect of over 60% in size; further: potency means the concentration at half of the fitted maximal effect). The note with it: P. falciparum in erythrocytes, SYBR Green DNA, 72 h; series mostly up to 28.7 µM. In outline:
(§2)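 Each compound contacts P. falciparum-infected red blood cells for 72 h at 37 C; lysis buffer (Tris, EDTA, saponin, Triton X, SYBR Green I) is added and fluorescence measured next morning; values normalized to controls.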

The test system of test [12] is CP250. The description is as above. The note with it: P. falciparum in erythrocytes, SYBR Green DNA, 72 h; series mostly up to 28.7 µM. In outline:
as §2

Test [13] deals with P93_24. Described as above. The note with it: P. falciparum in erythrocytes, SYBR Green DNA, 72 h; series mostly up to 28.7 µM. The method, boiled down:
as §2

Test [14] relates to TAB113. The test is described as above. The note with it: P. falciparum in erythrocytes, SYBR Green DNA, 72 h; series mostly up to 28.7 µM. In outline:
as §2

Test [15] deals with TAB165. The description is as above. The note with it: P. falciparum in erythrocytes, SYBR Green DNA, 72 h; series mostly up to 28.7 µM. In outline:
as §2

Test [16] can be described thus: qHTS assay for small molecule activators of the human pregnane X receptor (PXR) signaling pathway (AID 720659; call rule not given here; further: 0% is about no effect).
Test [17] has as its target Mitogen-activated protein kinase 10 (Mus musculus) (UniProt Q61831). Description: JNK3 AlphaScreen Assay (AID 530; active means well fitted curve in either direction with a large enough effect, not every such curve was filed as active;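 further: kinase came from lysate of stimulated human HepG2 cells; signal reports phosphorylation of biotinylated GST-cJun 1-79 at Ser73 with 10 µM ATP; on the % scale 0 is the no-effect control and ±100 the full control effect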). The method, boiled down: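 Activity was read by AlphaScreen after JNK3-containing HepG2 lysate (cytokine pre-activated) phosphorylated biotinylated GST-cJun with 10 uM ATP at room temperature. Phospho-Ser73 cJun antibody with Protein-A acceptor beads provided detection.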

Test [18] concerns the target Vitamin D3 receptor (Homo sapiens) (UniProt P11473). Put plainly: qHTS assay for small molecule antagonists of vitamin D receptor signaling (AID 588541).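 Further: receptor activated by calcitriol during compound treatment; on the % scale 0 is the no-effect control and ±100 the full control effect.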 In outline: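 VDR-UAS-bla HEK293T cells in 2% charcoal-stripped FBS were stimulated with 1-alpha,25-dihydroxyvitamin D3 (3 nM final) plus compound for 16 h at 37 C. The beta-lactamase CCF4 readout was normalized to 50 nM agonist and DMSO, and Hill fits gave IC50.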

The nature of test [19]: qHTS assay for small molecule disruptors of the mitochondrial membrane potential - 1 hr assay (AID 651754). Further: nearly all actives have a fitted effect of over 35% in size. Further: potency means the concentration at half of the fitted maximal effect. The method, boiled down: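 Mitochondrial potential in living HepG2 cells after 1 hr compound treatment at 37C was read with Mito-MPS dye added for a further 30 min. Red aggregate and green monomer fluorescence were measured; loss of potential leaves dye as cytoplasmic monomers.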

Test [20] is described as follows: S16 Schwann cell PMP22 intronic element beta-lactamase assay (AID 624044). Further: nearly all actives have a fitted effect of over 15% in size. Further: potency means the concentration at half of the fitted maximal effect. The method, boiled down: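 Beta-lactamase reporter under a PMP22 intronic regulatory element in stable S16 rat Schwann cells; 24 h compound exposure. 460 nm blue signal normalized between DMSO (0%) and potassium clavulanate, with 535 nm FRET tracking viability; curves classed by r2 and response.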

Several values for one entry are separate records, joined by “and”; a condition that tells them apart may be missing. Equal values may be shown once. Records with an inconclusive call do not appear. Activity calls are given as the source filed them. Unless noted, the call rests on the fitted dose curve.

The text below walks through data of PubChem BioAssay (NCATS).

Chain of Vitamin D3 receptor (Homo sapiens) (P11473 whole entry, looked up): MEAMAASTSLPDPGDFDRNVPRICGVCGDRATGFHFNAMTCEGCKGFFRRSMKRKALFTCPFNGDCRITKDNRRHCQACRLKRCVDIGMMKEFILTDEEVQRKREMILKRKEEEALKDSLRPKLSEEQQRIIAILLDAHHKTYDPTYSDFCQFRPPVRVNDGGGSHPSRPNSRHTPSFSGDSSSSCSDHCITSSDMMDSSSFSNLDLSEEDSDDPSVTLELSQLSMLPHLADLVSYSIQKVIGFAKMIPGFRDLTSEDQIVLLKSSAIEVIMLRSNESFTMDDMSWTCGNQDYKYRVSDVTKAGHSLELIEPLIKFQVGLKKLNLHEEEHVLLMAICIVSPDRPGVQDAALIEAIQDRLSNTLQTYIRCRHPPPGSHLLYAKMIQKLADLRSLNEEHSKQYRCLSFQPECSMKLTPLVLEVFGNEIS
Chain of Ubiquitin carboxyl-terminal hydrolase 1 (Homo sapiens) (O94782 whole entry, looked up): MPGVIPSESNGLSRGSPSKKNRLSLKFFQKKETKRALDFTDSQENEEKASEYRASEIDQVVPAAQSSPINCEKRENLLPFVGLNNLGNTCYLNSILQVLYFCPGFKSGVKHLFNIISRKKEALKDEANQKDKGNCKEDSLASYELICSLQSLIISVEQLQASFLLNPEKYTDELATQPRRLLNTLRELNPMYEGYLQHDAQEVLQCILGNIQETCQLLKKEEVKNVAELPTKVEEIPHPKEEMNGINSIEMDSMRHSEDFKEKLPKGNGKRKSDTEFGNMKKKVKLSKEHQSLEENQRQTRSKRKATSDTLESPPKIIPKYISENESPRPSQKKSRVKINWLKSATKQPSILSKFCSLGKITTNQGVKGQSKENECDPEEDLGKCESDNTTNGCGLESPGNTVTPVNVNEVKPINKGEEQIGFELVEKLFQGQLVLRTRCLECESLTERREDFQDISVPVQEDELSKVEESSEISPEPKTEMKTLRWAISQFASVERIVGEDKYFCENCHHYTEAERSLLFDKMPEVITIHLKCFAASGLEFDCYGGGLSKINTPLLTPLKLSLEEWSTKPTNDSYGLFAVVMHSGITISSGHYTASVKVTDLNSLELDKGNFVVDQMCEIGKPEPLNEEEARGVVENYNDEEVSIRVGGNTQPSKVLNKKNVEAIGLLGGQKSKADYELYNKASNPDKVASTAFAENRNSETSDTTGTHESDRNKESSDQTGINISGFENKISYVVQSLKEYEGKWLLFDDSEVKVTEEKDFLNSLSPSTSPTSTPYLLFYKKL
Chain of Retinoic acid receptor RXR-alpha (Homo sapiens) (P19793 whole entry, looked up): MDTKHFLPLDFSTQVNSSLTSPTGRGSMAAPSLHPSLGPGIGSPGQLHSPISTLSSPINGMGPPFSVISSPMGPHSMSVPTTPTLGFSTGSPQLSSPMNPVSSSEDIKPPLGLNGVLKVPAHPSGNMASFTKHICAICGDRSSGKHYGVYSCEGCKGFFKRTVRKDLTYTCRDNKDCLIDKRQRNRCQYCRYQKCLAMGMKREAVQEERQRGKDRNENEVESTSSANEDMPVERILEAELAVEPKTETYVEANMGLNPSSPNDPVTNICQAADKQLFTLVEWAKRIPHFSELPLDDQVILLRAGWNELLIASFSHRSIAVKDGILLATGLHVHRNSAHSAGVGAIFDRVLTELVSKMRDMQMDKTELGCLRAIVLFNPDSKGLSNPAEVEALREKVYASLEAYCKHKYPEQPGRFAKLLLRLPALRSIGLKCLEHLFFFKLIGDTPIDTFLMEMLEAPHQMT
Chain of Glucocorticoid receptor (Homo sapiens) (P04150 whole entry, looked up): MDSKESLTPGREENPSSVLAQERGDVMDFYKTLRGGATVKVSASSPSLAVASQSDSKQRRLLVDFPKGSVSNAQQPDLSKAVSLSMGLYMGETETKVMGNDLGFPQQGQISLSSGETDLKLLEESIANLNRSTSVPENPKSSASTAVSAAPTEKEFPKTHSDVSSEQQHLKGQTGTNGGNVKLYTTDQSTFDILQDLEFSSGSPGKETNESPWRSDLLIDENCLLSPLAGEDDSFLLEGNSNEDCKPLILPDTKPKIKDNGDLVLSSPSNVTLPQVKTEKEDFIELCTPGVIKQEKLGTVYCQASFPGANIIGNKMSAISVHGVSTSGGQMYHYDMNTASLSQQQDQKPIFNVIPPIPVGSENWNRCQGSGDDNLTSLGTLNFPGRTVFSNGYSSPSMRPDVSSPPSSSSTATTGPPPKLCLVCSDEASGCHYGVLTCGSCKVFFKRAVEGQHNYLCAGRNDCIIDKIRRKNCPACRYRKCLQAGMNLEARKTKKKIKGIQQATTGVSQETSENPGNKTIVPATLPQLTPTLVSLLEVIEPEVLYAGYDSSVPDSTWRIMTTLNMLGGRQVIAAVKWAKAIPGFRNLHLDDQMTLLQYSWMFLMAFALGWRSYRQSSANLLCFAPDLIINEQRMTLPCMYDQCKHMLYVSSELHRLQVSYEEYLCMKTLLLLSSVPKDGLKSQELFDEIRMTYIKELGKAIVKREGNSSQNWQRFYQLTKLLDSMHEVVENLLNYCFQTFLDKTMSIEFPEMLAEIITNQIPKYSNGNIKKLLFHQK
Chain of Nuclear receptor ROR-gamma (Homo sapiens) (P51449 whole entry, looked up): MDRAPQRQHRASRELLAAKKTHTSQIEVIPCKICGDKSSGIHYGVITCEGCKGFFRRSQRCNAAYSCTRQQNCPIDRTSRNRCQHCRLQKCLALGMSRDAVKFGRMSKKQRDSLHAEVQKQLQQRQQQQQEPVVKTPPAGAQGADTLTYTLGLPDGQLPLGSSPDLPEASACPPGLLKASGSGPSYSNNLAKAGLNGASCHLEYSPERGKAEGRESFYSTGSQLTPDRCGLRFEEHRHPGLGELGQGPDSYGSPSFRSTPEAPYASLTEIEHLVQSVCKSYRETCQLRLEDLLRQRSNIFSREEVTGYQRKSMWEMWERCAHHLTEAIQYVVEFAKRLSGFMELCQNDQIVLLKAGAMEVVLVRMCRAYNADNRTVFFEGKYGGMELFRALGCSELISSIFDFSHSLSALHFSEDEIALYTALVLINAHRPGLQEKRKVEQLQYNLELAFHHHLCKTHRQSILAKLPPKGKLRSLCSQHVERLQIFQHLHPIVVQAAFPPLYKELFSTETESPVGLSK
Chain of Peroxisome proliferator-activated receptor delta (Homo sapiens) (Q03181 whole entry, looked up): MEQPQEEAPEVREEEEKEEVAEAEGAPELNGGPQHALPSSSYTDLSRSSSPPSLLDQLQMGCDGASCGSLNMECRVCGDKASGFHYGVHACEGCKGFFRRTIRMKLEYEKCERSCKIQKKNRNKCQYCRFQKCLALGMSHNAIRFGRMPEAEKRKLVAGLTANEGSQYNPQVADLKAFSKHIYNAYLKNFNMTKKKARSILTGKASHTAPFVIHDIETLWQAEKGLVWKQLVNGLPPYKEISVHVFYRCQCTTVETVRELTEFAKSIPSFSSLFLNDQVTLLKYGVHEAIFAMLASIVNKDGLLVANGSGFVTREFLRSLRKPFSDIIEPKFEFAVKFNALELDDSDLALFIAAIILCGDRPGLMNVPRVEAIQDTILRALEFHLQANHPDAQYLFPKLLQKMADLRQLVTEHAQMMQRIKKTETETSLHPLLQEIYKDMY
Chain of Estrogen receptor (Homo sapiens) (P03372 whole entry, looked up): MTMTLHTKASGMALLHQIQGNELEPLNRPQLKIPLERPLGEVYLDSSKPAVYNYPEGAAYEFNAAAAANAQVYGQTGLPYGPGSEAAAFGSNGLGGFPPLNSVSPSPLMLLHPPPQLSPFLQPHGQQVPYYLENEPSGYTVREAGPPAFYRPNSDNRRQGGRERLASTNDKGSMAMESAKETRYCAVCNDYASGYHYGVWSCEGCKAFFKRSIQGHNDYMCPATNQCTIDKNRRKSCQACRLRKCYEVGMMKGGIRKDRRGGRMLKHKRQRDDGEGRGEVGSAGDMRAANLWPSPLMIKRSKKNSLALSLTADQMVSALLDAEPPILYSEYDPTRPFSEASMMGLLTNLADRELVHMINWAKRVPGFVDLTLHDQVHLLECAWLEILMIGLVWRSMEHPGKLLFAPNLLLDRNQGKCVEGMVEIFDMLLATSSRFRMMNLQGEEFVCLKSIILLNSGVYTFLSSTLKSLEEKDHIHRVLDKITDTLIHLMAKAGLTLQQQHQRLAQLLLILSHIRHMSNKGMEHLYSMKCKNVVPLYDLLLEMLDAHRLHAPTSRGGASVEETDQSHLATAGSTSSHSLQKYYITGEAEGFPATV

With `Cc1cccc(O)c1`, the Potency result in [1], in test [3] and in test [5] was “inactive” throughout. The activation is 1.46% (inactive) and -4.97% (inactive) in test [2]; -5.47% (inactive) and -2.85% (inactive) in test [7]. Also, the max response was -22.1% and -37.2% in test [4]; -27.1% (inactive) and -3.41% (inactive) in test [6].

Turning to `C/C=C\c1ccc(OC)cc1`, the Potency entry in test [8], in [5], in test [9], in test [10], in test [11] and in [12] was “inactive” throughout. The Potency result in [13], in [14] and in test [15] was “inactive” throughout. The max response in [4] was -7.78%; in test [6], 3.92% (inactive). In test [16], the result was inactive.

As for `Cc1cccc([N+](=O)[O-])c1C`, the Potency result in test [17], in test [1], in test [5] and in [19] was “inactive” throughout. In addition, the max response in test [4] was -14.5% and -6.43%. Further, the outcome in [18] and in test [16] was inactive. For the same molecule, in test [7], the activation was -0.524% (inactive) and 0.427% (inactive).

In the case of `CN1CC[C@H](CN2c3ccccc3Sc3ccccc32)C1`, the activity change, negative = inhibition in test [17] was 0.762% [at 11.4 µM] (inactive). The Potency entry in [8] and in test [20] was “inactive” each time. Moreover, the figures for the Potency in test [9], in test [13] and in test [15] were 36.1 µM (active), 7.08 µM (active) and 12.6 µM (active), respectively.

Take `O[C@@H]([C@H](O)[C@@H](O)CBr)[C@@H](O)CBr`: the Potency entry in test [17], in test [1] and in test [10] was “inactive” throughout. Also, the outcome in test [18] and in test [16] was inactive. For the same molecule, in [6], the max response was 12.2% (inactive). Moreover, in test [7], the activation was 4.39% (inactive).

`CC1(C)CC(N=C=O)CC(C)(CN=C=O)C1` (configuration not stated): the Potency result in test [17], in test [1], in test [19] and in [10] was “inactive” in each case. In addition, the molecule was classed as inactive in test [18] and in test [16]. In test [6], the max response is 12.5% (inactive) and -8% (inactive). In [7], the activation was 0.263% (inactive) and 0.482% (inactive).

For `CCC(O)OC(O)CC` (configuration not stated), the Potency result in test [17], in [1], in test [3] and in [19] was “inactive” in each case. For the same molecule, the activation was 1.96% (inactive) and -2.19% (inactive) and -0.591% (inactive) in test [2]; 0.0103% (inactive) [middle of 4 runs] in test [7]. The call in test [18] and in test [16] was inactive. The max response in test [6] was -3.68% (inactive) and -1.43% (inactive).

On to `O=C1c2ccccc2C(=O)C1c1ccc2ccccc2n1`, for which the Potency in test [1] was 1 µM (active); in test [19] it was 0.944 µM (active). In addition, the activation in test [2] is -2.81% (inactive) and -4.97% (inactive); in test [7], 5.56% (inactive) and 14% (inactive). Further, the Potency result in test [3] was “inactive”. Besides, in [18], the call was inactive.

As for `NC1=NC(S)C2N=CN=C2N1` (configuration not stated), the Potency entry in test [17], in test [8], in [19], in test [10], in [11] and in test [12] was “inactive” throughout. Besides, the Potency result in test [13], in [14] and in [15] was “inactive” each time. Moreover, in test [2], the activation was -9.94% (inactive). The Potency in test [3] was 7.08 µM (active); in test [20], 3.98 µM (active). The result in test [18] was inactive. Also, in test [6], the max response is 2.23% (inactive).
